{
  "source": "PubChem BioAssay (NCATS)",
  "note": "Unmarked numbers belong to inactive results. Records with an inconclusive call do not appear. Activity calls are given as the source filed them. The call rests on the fitted dose curve; in most records, active means well fitted curve in the direction sought with a large enough effect; inconclusive means small, poorly fitted or top-dose-only effect, or another doubt; inactive means no such curve, though single readings can be large; an effect the other way counts as inactive or inconclusive.",
  "data": [
    {"biological_target": "Guanine nucleotide-binding protein G(i) subunit alpha-1 (Homo sapiens) (UniProt P63096)", "sequence (P63096 whole entry, looked up)": "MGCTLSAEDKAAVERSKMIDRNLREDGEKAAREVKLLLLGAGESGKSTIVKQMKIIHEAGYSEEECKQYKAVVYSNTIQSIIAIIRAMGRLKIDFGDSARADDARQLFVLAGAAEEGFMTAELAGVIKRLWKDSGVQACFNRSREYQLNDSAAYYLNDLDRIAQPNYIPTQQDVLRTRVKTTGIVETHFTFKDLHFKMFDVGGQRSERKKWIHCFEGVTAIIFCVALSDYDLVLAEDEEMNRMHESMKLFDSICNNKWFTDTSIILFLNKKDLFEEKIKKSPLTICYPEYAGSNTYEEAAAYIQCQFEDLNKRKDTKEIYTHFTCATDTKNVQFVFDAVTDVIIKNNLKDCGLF", "assay": "qHTS Assay for Inhibitors of RGS12 GoLoco Motif Activity (Green Fluorophore) (AID 879);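 further: 0% = labeled peptide with Gαi1 and full inhibition = labeled peptide alone without protein; negative values mean loss of peptide binding seen as reduced polarization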", "conditions": "Galphai1/FITC-RGS12 GoLoco peptide, fluorescence polarization; series mostly up to 57.1 µM; activity, negative = inhibition: at the top concentration", "method_in_brief": "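A drop in FITC polarization marked displacement of the FITC-tagged RGS12 GoLoco peptide (10 nM) from Gαi1 (50 nM). Compounds were incubated 10 min at room temperature in Tris pH 7.5 buffer containing 150 mM NaCl, 0.1 mM GDP and 0.05% NP40; unlabeled peptide titration served as control.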", "units": {"activity, negative = inhibition": "%"}, "values": [
      {"smiles": "Cc1cc(C(C)(C)C)c(O)c(C)c1CC1=NCCN1", "activity, negative = inhibition": -5.74},
      {"smiles": "NCCCCCC(=O)O", "activity, negative = inhibition": 2.35},
      {"smiles": "CN(C)CCC=C1c2ccccc2C=Cc2ccccc21", "activity, negative = inhibition": -6.43},
      {"smiles": "O=C(C1CCCCC1)N1CC(=O)N2CCc3ccccc3C2C1", "note": "(stereo not given)", "activity, negative = inhibition": -2.83},
      {"smiles": "CCc1cccc2c3c([nH]c12)C(CC)(CC(=O)O)OCC3", "note": "(stereo not given)", "activity, negative = inhibition": -11.8},
      {"smiles": "CN(C)c1nc(N(C)C)nc(N(C)C)n1", "activity, negative = inhibition": -7.5},
      {"smiles": "OCCN1CCN(CCCN2c3ccccc3Sc3ccc(C(F)(F)F)cc32)CC1", "activity, negative = inhibition": -21.7},
      {"smiles": "NC(=O)NO", "activity, negative = inhibition": -16.4},
      {"smiles": "O=c1c(O)c(-c2ccc(O)c(O)c2)oc2cc(O)cc(O)c12", "activity, negative = inhibition": 5.46},
      {"smiles": "CN1CCN(C2=Nc3cc(Cl)ccc3Nc3ccccc32)CC1", "activity, negative = inhibition": -23.6},
      {"smiles": "O=C1c2c(O)ccc(O)c2C(=O)c2c(NCCNCCO)ccc(NCCNCCO)c21", "activity, negative = inhibition": -2.98},
      {"smiles": "Cc1cc(C(C)(C)C)cc(C)c1CC1=NCCN1", "activity, negative = inhibition": 3.6},
      {"smiles": "O=C(CCCN1CCC(O)(c2ccc(Cl)cc2)CC1)c1ccc(F)cc1", "activity, negative = inhibition": -10.3},
      {"smiles": "CCOC(=O)C(C)(C)Oc1ccc(Cl)cc1", "activity, negative = inhibition": -18.1},
      {"smiles": "COc1ccc(C2CNC(=O)C2)cc1OC1CCCC1", "note": "(stereo not given)", "activity, negative = inhibition": 1.51},
      {"smiles": "C[C@](N)(Cc1ccc(O)c(O)c1)C(=O)O", "activity, negative = inhibition": -5.14},
      {"smiles": "Cn1cnc2c1c(=O)[nH]c(=O)n2C", "activity, negative = inhibition": 2.44},
      {"smiles": "CN(Cc1cnc2nc(N)nc(N)c2n1)c1ccc(C(=O)N[C@@H](CCC(=O)O)C(=O)O)cc1", "activity, negative = inhibition": -12.2},
      {"smiles": "NC12CC3CC(CC(C3)C1)C2", "activity, negative = inhibition": -13.4},
      {"smiles": "CC(C)Cc1ccc(C(C)C(=O)O)cc1", "note": "(stereo not given)", "activity, negative = inhibition": 8.61},
      {"smiles": "CN1CCC(=C2c3ccccc3CC(=O)c3sccc32)CC1", "activity, negative = inhibition": -16.8},
      {"smiles": "O=C1N(c2ccccc2)c2ccccc2C1(Cc1ccncc1)Cc1ccncc1", "activity, negative = inhibition": 4.73},
      {"smiles": "Cn1ccc2cc3c(cc21)CCN3C(=O)Nc1cccnc1", "activity, negative = inhibition": -11.8},
      {"smiles": "Cc1ccccc1N1C(=O)c2cc(S(N)(=O)=O)c(Cl)cc2NC1C", "note": "(stereo not given)", "activity, negative = inhibition": -4.24},
      {"smiles": "Nc1nnc(-c2cccc(Cl)c2Cl)c(N)n1", "activity, negative = inhibition": -9.8},
      {"smiles": "COc1nc(C)nc(Cl)c1NC1=NCCN1", "activity, negative = inhibition": -6.04},
      {"smiles": "O=C(c1ccc(F)cc1)C1CCN(CCn2c(=O)[nH]c3ccccc3c2=O)CC1", "activity, negative = inhibition": 5.51},
      {"smiles": "Fc1ccc([C@@H]2CCNC[C@H]2COc2ccc3c(c2)OCO3)cc1", "activity, negative = inhibition": -24},
      {"smiles": "NCCc1cnc[nH]1", "activity, negative = inhibition": -18.7}
    ]},
    {"biological_target": "Cytochrome P450 3A4 (Homo sapiens) (UniProt P08684)", "sequence (P08684 whole entry, looked up)": "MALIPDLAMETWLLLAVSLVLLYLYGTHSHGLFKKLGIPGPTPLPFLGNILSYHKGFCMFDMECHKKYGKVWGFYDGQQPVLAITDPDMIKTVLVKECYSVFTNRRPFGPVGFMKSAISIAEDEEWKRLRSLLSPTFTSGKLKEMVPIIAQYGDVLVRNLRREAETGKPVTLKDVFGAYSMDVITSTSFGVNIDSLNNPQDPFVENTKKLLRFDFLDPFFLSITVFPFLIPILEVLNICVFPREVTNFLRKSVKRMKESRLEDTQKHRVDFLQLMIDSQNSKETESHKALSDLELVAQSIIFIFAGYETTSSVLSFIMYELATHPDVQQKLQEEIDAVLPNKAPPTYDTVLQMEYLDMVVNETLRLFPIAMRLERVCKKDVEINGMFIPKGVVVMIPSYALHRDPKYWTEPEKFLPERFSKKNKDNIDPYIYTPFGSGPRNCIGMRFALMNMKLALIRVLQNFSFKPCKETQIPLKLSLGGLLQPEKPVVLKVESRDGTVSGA", "assay": "qHTS Assay for Inhibitors and Substrates of Cytochrome P450 3A4 (AID 884); further: on the % scale 0 is the no-effect control and ±100 the full control effect; nearly all actives have a fitted effect of over 50% in size", "conditions": "recombinant CYP3A4, Luciferin-PPXE luminescence; series mostly up to 57.1 µM; activity change, negative = inhibition: at the top concentration", "method_in_brief": "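Luminescent readout of luciferin produced by CYP3A4 (20 nM) dealkylation of Luciferin-PPXE, 25 uM (its KM). NADPH-driven reaction ran 60 min at RT after 10 min compound preincubation; data scaled to 57 uM ketoconazole as 100% inhibition.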", "units": {"activity change, negative = inhibition": "%"}, "values": [
      {"smiles": "NCCCCCC(=O)O", "activity change, negative = inhibition": -6.43},
      {"smiles": "CN(C)CCC=C1c2ccccc2C=Cc2ccccc21", "activity change, negative = inhibition": -40.2},
      {"smiles": "CN(Cc1cnc2nc(N)nc(N)c2n1)c1ccc(C(=O)N[C@@H](CCC(=O)O)C(=O)O)cc1", "activity change, negative = inhibition": -28.2},
      {"smiles": "CC(C)Cc1ccc(C(C)C(=O)O)cc1", "note": "(stereo not given)", "activity change, negative = inhibition": -4.62},
      {"smiles": "CN1CCC(=C2c3ccccc3CC(=O)c3sccc32)CC1", "outcome": "inactive"},
      {"smiles": "COc1nc(C)nc(Cl)c1NC1=NCCN1", "activity change, negative = inhibition": -8.18}
    ]}
  ]
}
